# Sampled rows, rich in hits. Any-hit rate of the full collection: about 4.7%.
# SKKanGAS inh: S. pyogenes SKKanGAS growth inhibitors in kanamycin, primary screen, streptokinase expression inhibitor project, SKKanGAS strain, BacTiter-Glo luminescence; 6 h; 300,000 tested, 1.3% active; inhibition, % at 7.5 µM;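 active means mean replicate score, as percent of positive control median, at least 50; inconclusive means mean below 50 but one replicate at or above 50; inactive means mean and every replicate below 50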;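 further: strain carries kanamycin resistance gene driven by streptokinase promoter and grows in 40 µg/ml kanamycin; loss of luminescence reflects streptokinase promoter inhibition or plain growth inhibition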
# EBI2 antag: EBI2 receptor antagonists, beta-arrestin recruitment, primary screen, cell-based, luminescence, 7a,25-OHC stimulation, uHTS; inhibition, % at 5 µM; G-protein coupled receptor 183 (Homo sapiens), P32249; 7a,25-OHC stimulated; 360,000 tested, 0.81% active; AID 651636, 2012; in the data active means inhibition above about 38%;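 further: enzyme fragment complementation signal reports receptor beta-arrestin coupling in cells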
# Target sequence (P32249 whole entry, looked up, the tested form may be a part): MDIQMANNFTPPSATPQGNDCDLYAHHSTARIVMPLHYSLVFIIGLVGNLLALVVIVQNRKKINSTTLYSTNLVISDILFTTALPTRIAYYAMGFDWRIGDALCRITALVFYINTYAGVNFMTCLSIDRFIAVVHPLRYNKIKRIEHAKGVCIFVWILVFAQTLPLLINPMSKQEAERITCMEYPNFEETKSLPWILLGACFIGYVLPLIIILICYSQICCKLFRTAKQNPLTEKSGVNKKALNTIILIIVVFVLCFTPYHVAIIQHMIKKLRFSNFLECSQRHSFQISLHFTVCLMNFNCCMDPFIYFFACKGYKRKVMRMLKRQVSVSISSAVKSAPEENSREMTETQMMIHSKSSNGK
# tim10-1 inh: growth inhibitors of tim10-1 mutant yeast, primary screen, luminescence, uHTS | inhibition, % at 20 µM | 330,000 tested, 2.2% active | S. cerevisiae tim10-1 ts strain growth, BacTiter-Glo, 24 h;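 active means inhibition of at least 40%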;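 further: mutant grown at 25 °C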
# tim23-1 inh: growth inhibitors of tim23-1 mutant yeast, primary screen, luminescence, uHTS; S. cerevisiae tim23-1 growth, BacTiter-Glo luminescence, 24 h; inhibition, % at 20 µM; 330,000 tested, 1.3% active; AID 463212, 2010;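 active means growth inhibition of the mutant yeast at or above 50%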;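 further: temperature-sensitive mutant grown at 25 °C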
# PfHsp90 yeast 2: growth inhibition of PfHsp90-expressing yeast, primary screen, antimalarial PfHsp90 inhibitor project, S. cerevisiae, BacTiter-Glo luminescence, single point, set 2; inhibition, % at 9.4 µM; 310,000 tested, 0.32% active; BacTiter-Glo ATP, 48 h; yeast lacking PDR1 and PDR3 efflux regulators; AID 504621, 2011;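 active means every replicate shows inhibition above about 80%, whatever the replicate mean, limit read from the data; inconclusive means mean inhibition reaches the set limit but some replicate falls short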
# TIM10 inh: growth inhibitors of isogenic TIM10 control yeast, primary screen, counter-screen for tim10-1 yeast inhibitor project, luminescence, uHTS. S. cerevisiae TIM10 strain growth, BacTiter-Glo luminescence, 24 h. inhibition, % at 10 µM. 330,000 tested, 1.4% active;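 active means inhibition of 40% or more at the single tested concentration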;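 further: wild-type TIM10 isogenic control strain grown at permissive 25 °C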
# tim10-1 confirm: growth inhibitors of tim10-1 mutant yeast, confirmation, single concentration, luminescence, S. cerevisiae | shares compounds with tim10-1 inh | S. cerevisiae tim10-1 ts strain growth, BacTiter-Glo, 24 h | inhibition, % at 20 µM | 7,400 tested, 56% active | AID 463213, 2010;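 active means inhibition of yeast growth at or above a set limit in either of two repeat tests at 20 µM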;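 further: tim10-1 mutant grown at permissive 25 °C to find synthetic lethal compounds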
# tim10 confirm: growth inhibitors of wild-type TIM10 yeast, confirmation, counter-screen for tim10-1 synthetic lethality project, single concentration, luminescence, S. cerevisiae; shares compounds with TIM10 inh; AID 463215, 2010; inhibition, % at 10 µM; S. cerevisiae tim10 strain growth, BacTiter-Glo luminescence, 24 h; 4,600 tested, 63% active;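 active means inhibition of yeast growth at or above a set limit in either of two replicates at 10 µM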; further: this counterscreen used the strain with wild-type TIM10
# tim23-1 conf: tim23-1 mutant yeast growth inhibitors, confirmation, luminescence, single concentration; shares compounds with tim23-1 inh; S. cerevisiae tim23-1 growth, BacTiter-Glo luminescence, 24 h; inhibition, % at 20 µM; 4,400 tested, 83% active;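 active means inhibition above about 39% in either of two replicate wells at 20 µM, limit read from the data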;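 further: temperature-sensitive tim23-1 mutant grown at 25 °C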
# Numbers stand for hits; i = inactive; ? = inconclusive; nt = no result shown.
SMILES,SKKanGAS inh,EBI2 antag,tim10-1 inh,tim23-1 inh,PfHsp90 yeast 2,TIM10 inh,tim10-1 confirm,tim10 confirm,tim23-1 conf
CC1=C(C(=O)N(C(C)C)C(C)C)CC(CC(=O)NCc2cccs2)C(=O)N1Cc1ccccc1 (configuration not stated),nt,i,nt,nt,nt,nt,nt,nt,nt
c1ccc(Nc2nc(-c3ccccc3)nc3ccccc23)cc1,i,i,47,65,i,i,i,nt,49
CC(C)CC(N)c1csc(Nc2ccc(C(F)(F)F)cn2)n1 (configuration not stated),nt,i,nt,nt,nt,nt,nt,nt,nt
Cc1nn(C)c(C(=O)Sc2cccc(Cl)c2)c1[N+](=O)[O-],i,i,46.5,61.3,i,i,65.1,nt,83.8
CCN1C(=O)/C(=C/N(C)c2ccccc2)OC1=S,i,i,i,i,i,i,nt,nt,nt
CN1CCN(S(=O)(=O)c2ccc(SCCOc3ccccc3)nc2)CC1,i,i,47.5,56.8,nt,49.4,51.8,48.6,46.2
CC(=O)Nc1ccc(Nc2ncnc3c2cnn3-c2ccccc2)cc1,i,i,i,i,nt,i,nt,nt,nt
CC(=O)Nc1ccc(NC(=O)c2ccc([N+](=O)[O-])cc2Cl)cc1,i,i,i,i,i,i,nt,nt,nt
COc1cc2c(cc1O)C(CSC)Cc1cc3c(cc1N(C)CC2)OCO3 (configuration not stated),nt,i,nt,nt,nt,nt,nt,nt,nt
CCCCOc1ccc(/C=C/C(=O)OCC(=O)NC(=O)NCC(C)C)cc1OCC,i,i,i,i,i,i,nt,nt,nt
O=C(Cc1ccccc1)Nc1nc2ccccc2[nH]1,i,i,i,i,i,i,nt,nt,nt
CN1C(=O)/C(=C\C(=O)c2cccs2)c2ccccc21,i,i,47.2,83.8,i,84.9,69.8,81.0,i
CCN(CC)C(=O)COc1c(-c2ccco2)oc2ccccc2c1=O,i,i,i,i,i,i,nt,nt,nt
O=C(Nc1nnc(-c2ccccc2Cl)o1)c1ccco1,i,i,i,i,i,i,nt,nt,nt
O=C(O)COc1ccc(/C=N/n2cnc3scc(-c4cccs4)c3c2=O)cc1,nt,i,nt,nt,i,nt,nt,nt,nt
Cc1cc(=O)c(C(=O)c2ccccc2)c(C)o1,i,i,i,i,i,i,nt,nt,nt
COc1ccccc1/C=C(\C#N)C(=O)c1cccn1C,i,i,43.2,58.5,i,i,i,nt,50.1
COc1cc2c3c(c1)C(C)=CC(C)(C)N3C(=O)C2=O,i,i,41.3,56.7,i,i,i,nt,57.3
Cc1ccccc1NC(=O)C1CC(=O)N(c2ccc3c4c(cccc24)CC3)C1 (configuration not stated),i,i,i,i,i,i,nt,nt,nt
CC(C)c1ccccc1NC(=O)c1cccc(NC(=O)c2ccccc2)c1,i,i,i,i,i,i,nt,nt,nt
CCNC(=S)NNC(=O)c1cc(-c2cccc(OC)c2)nc2ccccc12,i,i,56,56,i,i,50,nt,54
O=C(NCc1cccnc1)/C(=C/c1ccc(-c2ccc(Cl)cc2)o1)S(=O)(=O)c1ccccc1,i,54,52,59,i,53,48,49,57
CCCCC(CC)CN=C(N)NC(N)=NCCCCCCN=C(N)NC(N)=NCC(CC)CCCC (configuration not stated),nt,i,96,88,110,94,95,96,84
Cc1cccc(/C(N)=N/OC(=O)N2c3ccccc3Sc3ccccc32)c1,i,i,65,60,i,83,52,i,45
CC(C)c1ccc(C(O)P(=O)(OC2CCCCC2)OC2CCCCC2)cc1 (configuration not stated),i,i,44,58,nt,i,i,nt,46
SMILES,SKKanGAS inh,EBI2 antag,tim10-1 inh,tim23-1 inh,PfHsp90 yeast 2,TIM10 inh,tim10-1 confirm,tim10 confirm,tim23-1 conf
Cc1cccc(NC(=O)c2ccc([N+](=O)[O-])o2)c1C,i,i,62.2,50.1,i,55.7,60.8,41.7,39.4
c1ccc(Oc2nc(-c3ccccn3)nc3ccccc23)cc1,109,i,43,i,nt,50,i,i,nt
O=C(c1csc2c1CCCC2)N1CCN(c2ncccn2)CC1,i,i,i,i,i,i,nt,nt,nt
C[C@@H]1CN([C@H](C)CO)C(=O)CCCn2cc(nn2)CO[C@H]1CN(C)C(=O)Nc1cccc(Oc2ccccn2)c1,nt,i,nt,nt,nt,nt,nt,nt,nt
CS(=O)(=O)c1ccc(-c2nnc(NC(=O)c3ccco3)o2)cc1,i,i,i,i,nt,i,nt,nt,nt
COc1ccc(NCc2nc3ccccc3n2CCOc2ccccc2)cc1,i,i,48.9,77.3,i,i,39.6,nt,81.0
CCCCn1c(N)c(N(CC(C)C)C(=O)c2ccc(N3C(=O)c4ccccc4C3=O)cc2)c(=O)[nH]c1=O,i,i,i,i,i,i,nt,nt,nt
CCN1C(=O)/C(=C\N(C(C)=O)c2ccccc2)OC1=S,i,i,49,70,i,61,57,58,57
Fc1ccc(-n2c(-c3ccco3)nc3nc4ccccc4nc32)cc1,i,i,i,i,i,i,nt,nt,nt
O=c1ccn([C@@H]2O[C@H](CNCc3ccccc3OCc3ccc(Cl)cc3Cl)[C@@H](O)[C@H]2O)c(=O)[nH]1,nt,i,nt,nt,nt,nt,nt,nt,nt
O=C(NNC1=C(C(=O)C(F)(F)F)CCC1)c1cccc(O)c1,i,i,i,i,i,i,nt,nt,nt
N/C(=N\OC(=O)c1ccc(Cl)cc1Cl)c1ccccc1,i,i,62.0,82.3,i,86.6,54.8,84.0,78.3
CCc1nnc(NC(=O)CSc2nnc3nc(C)cc(C)n23)s1,i,i,i,i,i,i,nt,nt,nt
CC(C)(C)S(=O)N1Cc2cc(C(=O)Nc3ccc(-c4ccccc4)cc3)nc(-c3cccc(-c4cc5ccccc5o4)c3)c2[C@@H]1CCO (some centres not stated),nt,i,nt,nt,nt,nt,nt,nt,nt
O=c1oc(Cl)c(Cl)c2ccccc12,nt,i,45,64,i,i,i,nt,88
O=[N+]([O-])c1ccc(N=Nc2ncc[nH]2)cc1,i,i,44.6,51.9,i,44.1,i,33.0,i
